In the supplement of paper PMC8975748:
Counter-ions that a name gives are not always drawn.

system: Saccharomyces cerevisiae BY4741 SeMeCo community; assay: z-score of subpopulation abundance vs DMSO median, subpopulation auxotrophic for U; higher = larger share of this subpopulation than in DMSO controls; settings: 10 µM; 24 h; SM minimal medium; subpopulation (auxotrophy): U
Experimental: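 Fluorescent four-plasmid SeMeCo (self-establishing metabolically cooperating S. cerevisiae BY4741 community; plasmids pH-mRuby2, pL-mWasabi, pU-eCFP, pM-TagRFP657) was grown 24 h in minimal SM medium with each Selleck FDA-approved drug at 10 µM in 384-well plates. Cells were fixed and imaged by high-content confocal microscopy. For each auxotrophic subpopulation (and the prototroph), a z-score gives the deviation from the DMSO vehicle-control population median.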

Compound	z-score of subpopulation abundance
O=C(O[C@H]1C[C@H]2CC[C@@H](C1)[N+]21CCCC1)C(O)(c1ccccc1)c1ccccc1 [Trospium chloride]	-0.17
Cc1cc(C(C#N)c2ccc(Cl)cc2)c(Cl)cc1NC(=O)c1cc(I)cc(I)c1O (stereo not given) [Closantel]	-0.26
CN(C)C(=O)Oc1cccc([N+](C)(C)C)c1 [Neostigmine Bromide]	-0.26
CC1(C)SC2C(N)C(=O)N2C1C(=O)O (stereo not given) [6-Aminopenicillanic acid]	0.1
CC(C)N(CCC(C(N)=O)(c1ccccc1)c1ccccn1)C(C)C (stereo not given) [Disopyramide]	-1.21
NCCc1c[nH]c2ccc(O)cc12 [Serotonin HCl]	0.33
Nc1ccncc1 [4-Aminopyridine]	-0.8
C[C@H]1O[C@H](O[C@H]2[C@H](O)[C@@H](O)[C@@H](O)[C@H](O)[C@@H]2O)[C@@H](N)C[C@@H]1NC(=N)C(=O)O [Kasugamycin hydrochloride]	-0.23
COc1ccc2c(c1)[C@]13CCCC[C@@H]1[C@H](C2)N(C)CC3 [Dextromethorphan hydrobromide hydrate]	0.26
C[C@@H]1CC[C@H]2[C@@H](C)C(=O)O[C@@H]3O[C@@]4(C)CC[C@@H]1[C@]32OO4 [Artemisinin]	0.61
O=c1cccc2n1C[C@@H]1CNC[C@H]2C1 [Cytisine]	-0.25
C=CC[C@]1(O)CC[C@H]2[C@@H]3CCC4=CC(=O)CCC4=C3C=C[C@@]21C [Altrenogest]	-1.52
CC(=O)O[C@H]1C[C@@H]2CC[C@@H]3[C@H](CC[C@@]4(C)[C@H]3C[C@H]([N+]3(C)CCCCC3)[C@@H]4OC(C)=O)[C@@]2(C)C[C@@H]1[N+]1(C)CCCCC1 [Pancuronium dibromide]	0.25
CN1[C@@H]2CC[C@H]1C[C@@H](OC(=O)C(CO)c1ccccc1)C2 (stereo not given in full) [Atropine sulfate monohydrate]	0.96
CC(C)=CCOc1c2occc2cc2ccc(=O)oc12 [Imperatorin]	0.23
Oc1cc(Cl)ccc1Oc1ccc(Cl)cc1Cl [Triclosan]	-0.09
C=CCN1C[C@H](C(=O)N(CCCN(C)C)C(=O)NCC)C[C@@H]2c3cccc4[nH]cc(c34)C[C@H]21 [Cabergoline]	1.05
CCN(C)C(=O)Oc1cccc([C@H](C)N(C)C)c1 [Rivastigmine]	-0.07
C[C@@H]1O[C@@H](O[C@H]2C[C@@H](O)[C@]3(CO)[C@H]4[C@H](O)C[C@]5(C)[C@@H](C6=CC(=O)OC6)CC[C@]5(O)[C@@H]4CC[C@]3(O)C2)[C@H](O)[C@H](O)[C@H]1O [Ouabain]	0.18
CCOC(=O)Nc1ccc(NCc2ccc(F)cc2)cc1N [Retigabine 2HCl]	-0.66

Compound	z-score of subpopulation abundance
NC(=O)CN1CCCC1=O [Piracetam]	-0.08
CCN(CC)CCOC(=O)C(O)(c1ccccc1)c1ccccc1 [Benactyzine hydrochloride]	1.08
COc1ccc2c3c([nH]c2c1)C(C)=NCC3 [Harmaline]	-8.11
COc1ccc(C(CN(C)C)C2(O)CCCCC2)cc1 (stereo not given) [Venlafaxine HCl]	-0.58
Nc1nc(N)nc(NC2CC2)n1 [Cyromazine]	0.89
CCCCCCCCCCCCCCCC[n+]1ccccc1 [Cetylpyridinium Chloride]	1.27
CCC1=C[C@H]2CN3CCc4c([nH]c5ccccc45)[C@](C(=O)OC)(C2)[C@H]13 [Catharanthine]	0.69
C=C[C@H]1CN2CC[C@H]1C[C@H]2[C@H](O)c1ccnc2ccccc12 [Cinchonidine]	0.59
C=C(C)[C@H]1Cc2c(ccc3c2O[C@@H]2COc4cc(OC)c(OC)cc4[C@@H]2C3=O)O1 [Rotenone (Barbasco)]	-0.02
CN(C)C(=O)Oc1ccc[n+](C)c1 [Pyridostigmine Bromide]	0.29
CN1[C@@H]2C[C@@H](OC(=O)[C@H](CO)c3ccccc3)C[C@H]1[C@@H]1O[C@@H]12 [Scopolamine HBr]	0.09
COC(=O)C1=CCCN(C)C1 [Arecoline HBr]	-0.09
CCOC(=O)Nc1ccc(NCc2ccc(F)cc2)cc1N [Retigabine]	-0.91
CC[C@@H](C(N)=O)N1CCCC1=O [Levetiracetam]	0
C[N+]1(C)[C@@H]2C[C@@H](OC(=O)[C@H](CO)c3ccccc3)C[C@H]1[C@@H]1O[C@@H]12 [Methscopolamine]	0.61
CC(NC(C)(C)C)C(=O)c1cccc(Cl)c1 (stereo not given) [Amfebutamone (Bupropion) HCl]	0.11
CC(C)(O)C(Cl)(Cl)Cl [Chlorobutanol]	0.13
CCN1CC2(OC(=O)c3ccccc3NC(C)=O)CCC(OC)C34C1C(CC23)C1(O)CC(OC)C2CC4C1(O)C2OC (stereo not given) [Lappaconitine]	-0.25
CC[C@H]1CN2CC[C@]3(C(=O)Nc4ccccc43)[C@@H]2C[C@@H]1/C(=C\OC)C(=O)OC [Rhynchophylline]	0.63
CN(C)[C@@H]1C(=O)C(C(N)=O)=C(O)[C@@]2(O)C(=O)C3=C(O)c4c(O)cccc4[C@@](C)(O)[C@H]3[C@H](O)[C@@H]12 [Oxytetracycline (Terramycin)]	0.03
